Measurements as given in PubChem BioAssay (NCATS).
Inconclusive results are not listed. Entries that show only a call come without a potency. Calls of active or inactive are those of the source. The call rests on the fitted dose curve; in most records, active means well fitted curve in the direction sought with a large enough effect; inconclusive means small, poorly fitted or top-dose-only effect, or another doubt; inactive means no such curve, though single readings can be large; an effect the other way counts as inactive or inconclusive.

Biological target: Single-stranded DNA cytosine deaminase (Homo sapiens) (UniProt Q9GZX7)
Sequence (Q9GZX7 whole entry, looked up): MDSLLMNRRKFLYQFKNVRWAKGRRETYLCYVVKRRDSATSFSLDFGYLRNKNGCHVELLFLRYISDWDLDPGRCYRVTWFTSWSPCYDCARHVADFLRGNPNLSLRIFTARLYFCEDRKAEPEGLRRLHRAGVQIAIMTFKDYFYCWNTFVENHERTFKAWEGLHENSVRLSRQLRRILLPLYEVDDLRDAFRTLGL
Assay: Validation qHTS assay for inhibitors of Activation Induced Cytidine Deaminase (AID): AID signal (AID 1347429); further: potency means the concentration at half of the fitted maximal effect
Conditions: Recombinant AID, FRET ssDNA deamination with UDG, fluorescence; series mostly up to 115 µM
Method in brief: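 Fluorescence at 540 nm excitation and 590 nm emission reports ssDNA cytosine deamination by AID, with UDG in the same well. Compound-treated reactions ran 4 hr at room temperature with DJC20/DJC23 substrate, followed by 30 min NaOH treatment.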

SMILES	Potency
N=c1c[n+](N2CCOCC2)[n-]o1	inactive
CC(C)(C)c1onc(OCP(=O)(O)O)c1CC(N)C(=O)O (centres undefined)	inactive
CSc1ccc2c(c1)C(N1CCN(C)CC1)Cc1ccccc1S2 (centres undefined)	inactive
COCCOC(=O)C1=C(C)NC(C)=C(C(=O)OC/C=C/c2ccccc2)C1c1cccc([N+](=O)[O-])c1 (centres undefined)	inactive
CC(C)NC[C@H](O)c1ccc(O)c(O)c1	inactive
CN1CCN(C2Cc3ccccc3Sc3ccc(Cl)cc32)CC1 (centres undefined)	inactive
CC(C)(C)[C@]1(O)CCN2C[C@H]3c4ccccc4CCc4cccc(c43)[C@@H]2C1	inactive
Cc1cc(N)c2ccccc2[n+]1CCCCCCCCCC[n+]1c(C)cc(N)c2ccccc21	50.1 µM (active)
CSc1ccc2c(c1)N(CCC1CCCCN1C)c1ccccc1S2 (centres undefined)	inactive

Test system: not listed separately
Assay: Primary qHTS for inhibitors of La Crosse Virus (LACV) - induced cell death in SH-SY5Y cells (AID 1508616);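 further: top concentration of the series differs between compounds; higher means more rescue of cells from virus-induced death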
Conditions: SH-SY5Y LACV cytopathicity rescue, ATP luminescence, 6 d; series mostly up to 4.29 µM
Method in brief: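 Protection against LACV-induced cell death is scored in SH-SY5Y cells exposed to compounds and virus (0.01 MOI) for 6 days. Data normalized to virus-infected DMSO wells and virus-free DMSO wells.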

SMILES	outcome
N=c1c[n+](N2CCOCC2)[n-]o1	inactive
Oc1cn2c(n1)Nc1ccc(Cl)c(Cl)c1C2	inactive
CO/N=C(\C(=O)N[C@@H]1C(=O)N2C(C(=O)O)=C(CSc3nc(=O)c(O)nn3C)CS[C@H]12)c1csc(N)n1	inactive
Cc1ncc(COP(=O)(O)O)c(C=O)c1O	inactive
CC(=O)O[C@@]12CO[C@@H]1C[C@H](O)[C@@]1(C)C(=O)[C@H](O)C3=C(C)[C@@H](OC(=O)[C@H](O)[C@@H](NC(=O)OC(C)(C)C)c4ccccc4)C[C@@](O)([C@@H](OC(=O)c4ccccc4)[C@H]21)C3(C)C	inactive
CCOc1ccc2ccccc2c1C(=O)N[C@@H]1C(=O)N2[C@@H]1SC(C)(C)[C@@H]2C(=O)O	inactive
CC(=O)Oc1ccc(C2(c3ccc(OC(C)=O)cc3)C(=O)Nc3ccccc32)cc1	inactive
CC(=O)Nc1ccc(/C=N/NC(N)=S)cc1	inactive
O=C1NS(=O)(=O)c2ccccc21	inactive
Cc1c(Cl)cccc1Nc1ccccc1C(=O)O	inactive
CC(O)CN(CCN(CC(C)O)CC(C)O)CC(C)O (centres undefined)	inactive
CC[N+](CC)(CC)CCOc1ccc(/C=C/c2ccccc2)cc1	inactive
CC(C)(C)c1onc(OCP(=O)(O)O)c1CC(N)C(=O)O (centres undefined)	inactive
CC/C=C(\C(=O)N[C@@H]1C(=O)N2C(C(=O)OCOC(=O)C(C)(C)C)=C(COC(N)=O)CS[C@H]12)c1csc(N)n1	inactive
O=c1cc[nH]c(=S)[nH]1	inactive
COc1ccc2cc1Oc1ccc(cc1)C[C@H]1c3c(cc4c(c3Oc3cc5c(cc3OC)CCN(C)[C@@H]5C2)OCO4)CCN1C	inactive

SMILES	outcome
CSc1ccc2c(c1)C(N1CCN(C)CC1)Cc1ccccc1S2 (centres undefined)	inactive
COc1ccc2c(c1)C(=O)N(CCc1ccc(S(=O)(=O)NC(=O)NC3CCCCC3)cc1)C(=O)C2(C)C	inactive
COCCOC(=O)C1=C(C)NC(C)=C(C(=O)OC/C=C/c2ccccc2)C1c1cccc([N+](=O)[O-])c1 (centres undefined)	inactive
CC(C)NC[C@H](O)c1ccc(O)c(O)c1	inactive
CN1[C@@H]2CC(OC(=O)[C@H](CO)c3ccccc3)C[C@H]1[C@@H]1O[C@@H]12 (some centres undefined)	inactive
CCCc1c(OCCCCc2nn[nH]n2)ccc(C(C)=O)c1O	inactive
Cc1c(O)cccc1C(=O)N[C@@H](CSc1ccccc1)[C@H](O)CN1C[C@H]2CCCC[C@H]2C[C@H]1C(=O)NC(C)(C)C	inactive
CN1CCN(C2Cc3ccccc3Sc3ccc(Cl)cc32)CC1 (centres undefined)	inactive
CS(=O)(=O)c1ccc([C@@H](O)[C@@H](CF)NC(=O)C(Cl)Cl)cc1	inactive
CC(C)(C)[C@]1(O)CCN2C[C@H]3c4ccccc4CCc4cccc(c43)[C@@H]2C1	inactive
c1ccc(CN(CC2=NCCN2)c2ccccc2)cc1	inactive
Cc1cc(N)c2ccccc2[n+]1CCCCCCCCCC[n+]1c(C)cc(N)c2ccccc21	inactive
CCCCN(CCCC)CCCOC(=O)c1ccc(N)cc1	inactive
CC(=O)Oc1c(C)c(C)c2c(c1C)CC[C@@](C)(CCC[C@H](C)CCC[C@H](C)CCCC(C)C)O2	inactive
CSc1ccc2c(c1)N(CCC1CCCCN1C)c1ccccc1S2 (centres undefined)	inactive

Biological target: Calcium and integrin-binding protein 1 (Homo sapiens) (UniProt Q99828)
Sequence (Q99828 whole entry, looked up): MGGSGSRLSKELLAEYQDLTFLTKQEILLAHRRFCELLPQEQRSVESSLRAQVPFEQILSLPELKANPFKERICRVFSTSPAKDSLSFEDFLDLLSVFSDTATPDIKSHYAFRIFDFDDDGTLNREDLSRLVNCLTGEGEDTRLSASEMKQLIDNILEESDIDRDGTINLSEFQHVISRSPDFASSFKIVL
Assay: Validation qHTS for Identification of Calcium Integrin Binding protein 1 (CIB1) Competitor (AID 1508618)
Conditions: CIB1-GST / FITC-alphaIIb peptide fluorescence polarization; series mostly up to 114 µM
Method in brief: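 Displacement of FITC-alphaIIb peptide (100 nM) from CIB1-GST (1 uM) is monitored by polarization in quantitative HTS format; buffer carries 5 mM CaCl2 and 125 mM NaCl at pH 7.4, incubations are at room temperature.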

SMILES	outcome
N=c1c[n+](N2CCOCC2)[n-]o1	inactive
CC(C)(C)c1onc(OCP(=O)(O)O)c1CC(N)C(=O)O (centres undefined)	inactive
COCCOC(=O)C1=C(C)NC(C)=C(C(=O)OC/C=C/c2ccccc2)C1c1cccc([N+](=O)[O-])c1 (centres undefined)	inactive
CC(C)NC[C@H](O)c1ccc(O)c(O)c1	inactive
Cc1c(O)cccc1C(=O)N[C@@H](CSc1ccccc1)[C@H](O)CN1C[C@H]2CCCC[C@H]2C[C@H]1C(=O)NC(C)(C)C	inactive
CN1CCN(C2Cc3ccccc3Sc3ccc(Cl)cc32)CC1 (centres undefined)	inactive
CC(C)(C)[C@]1(O)CCN2C[C@H]3c4ccccc4CCc4cccc(c43)[C@@H]2C1	inactive
Cc1cc(N)c2ccccc2[n+]1CCCCCCCCCC[n+]1c(C)cc(N)c2ccccc21	inactive
CSc1ccc2c(c1)N(CCC1CCCCN1C)c1ccccc1S2 (centres undefined)	inactive
